About 79,000 compounds went through this panel and 15% of them were active in at least one assay; those are over-represented in the sample as a whole. The source made the active and inactive calls. Cut-off read from the data, not from the text of the source: active = growth inhibition above about 70%; inactive = the rest.
Columns and labels:
[1] = NCI Yeast Anticancer Drug Screen. Data for the rad52 strain (AID 147);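 note: 0% = growth of vehicle-treated control cultures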; settings: S. cerevisiae rad52 mutant growth inhibition, stronger effect = higher value
Summary of the method: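 Yeast strain carrying a DNA damage repair alteration was exposed to test compounds. Growth inhibition was measured relative to vehicle-treated controls.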

[2] = NCI Yeast Anticancer Drug Screen. Data for the wt1 strain (AID 149);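 note: 0% = growth of vehicle-treated wt1 cultures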; settings: S. cerevisiae wt1 strain (SPY 50644) growth inhibition, stronger effect = higher value
Summary of the method: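 Vehicle-normalised growth inhibition; strain wt1; compound exposure.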

[3] = NCI Yeast Anticancer Drug Screen. Data for the rad50EPP+ strain (AID 151);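 note: 0% = growth of vehicle-treated control cultures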; settings: S. cerevisiae rad50 mutant strain, stronger effect = higher value
Summary of the method: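 Yeast strain carrying rad50 alteration (rad50EPP+) exposed to compounds; growth inhibition measured relative to vehicle-treated controls.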

[4] = NCI Yeast Anticancer Drug Screen. Data for the mgt1 strain (AID 153); settings: S. cerevisiae mgt1 mutant growth inhibition, stronger effect = higher value
Summary of the method: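 Yeast mgt1 strain (DNA repair/cell-cycle alteration panel) exposed to compounds; growth inhibition measured relative to vehicle-treated controls.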

[5] = NCI Yeast Anticancer Drug Screen. Data for the rad50 strain (AID 155);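 note: 0% = growth of vehicle-only cultures of the same strain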; settings: S. cerevisiae rad50 strain growth inhibition, stronger effect = higher value
Summary of the method: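 A DNA repair-deficient yeast mutant serves as the test organism; compound-induced growth inhibition is calculated against vehicle-treated cells.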

[6] = NCI Yeast Anticancer Drug Screen. Data for the mec2-1 strain (AID 157); settings: S. cerevisiae mec2-1 strain, stronger effect = higher value
Summary of the method: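 mec2-1 yeast strain, carrying an alteration in DNA damage repair or cell cycle control, was exposed to compounds; growth inhibition was measured relative to vehicle-treated controls.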

[7] = NCI Yeast Anticancer Drug Screen. Data for the rad14 strain (AID 159);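 note: 0% = growth of vehicle-treated control cultures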; settings: S. cerevisiae rad14 strain growth inhibition, stronger effect = higher value
Summary of the method: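 Vehicle-treated cultures served as the baseline for growth inhibition of a DNA repair-mutant yeast strain exposed to each compound.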

[8] = NCI Yeast Anticancer Drug Screen. Data for the sgs1 mgt1 strain (AID 161);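 note: 0% = growth of cultures given vehicle only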; settings: S. cerevisiae sgs1 mgt1 strain, stronger effect = higher value
Summary of the method: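 Growth of a repair-deficient yeast mutant was monitored after compound treatment and expressed as inhibition relative to vehicle-treated cultures.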

[9] = NCI Yeast Anticancer Drug Screen. Data for the CLN2oe strain (AID 163);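 note: 0% = growth of vehicle-only control cultures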; settings: S. cerevisiae CLN2oe strain, stronger effect = higher value
Summary of the method: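 Yeast cells carrying a defined cell-cycle control alteration were exposed to test compounds. Growth inhibition was scored against vehicle-treated control cultures.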

[10] = NCI Yeast Anticancer Drug Screen. Data for the cln2 rad14 strain (AID 165);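 note: 0% = growth equal to vehicle treated cultures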; settings: S. cerevisiae cln2 rad14 strain, stronger effect = higher value
Summary of the method: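 Yeast carrying cln2 and rad14 alterations (cell cycle control and DNA damage repair) were exposed to compounds. Growth inhibition was measured against vehicle-treated controls.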

[11] = NCI Yeast Anticancer Drug Screen. Data for the bub3 strain (AID 167); settings: S. cerevisiae bub3 mutant strain, stronger effect = higher value
Summary of the method: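 Inhibition values come from growth of compound-treated mutant yeast normalised to vehicle-treated controls.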

[12] = NCI Yeast Anticancer Drug Screen. Data for the wt2 strain (AID 169);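 note: 0% = growth of vehicle-treated yeast cultures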; settings: S. cerevisiae wt2 strain growth inhibition, stronger effect = higher value
Summary of the method: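 Yeast cells were exposed to test compounds, and growth inhibition was measured relative to vehicle-treated controls.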

[13] = NCI Yeast Anticancer Drug Screen. Data for the mlh1 strain (AID 171);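 note: 0% = growth of vehicle-treated control cultures of the same strain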; settings: S. cerevisiae mlh1 strain growth inhibition, stronger effect = higher value
Summary of the method: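 Yeast carrying a defined genetic alteration in DNA damage repair or cell cycle control were exposed to test compounds. Growth inhibition was measured relative to vehicle-treated controls.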

[14] = NCI Yeast Anticancer Drug Screen. Data for the sgs1 strain (AID 173);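 note: 0% = growth of vehicle-only control cultures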; settings: S. cerevisiae sgs1 mutant, stronger effect = higher value
Summary of the method: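 Yeast mutant strains carrying defined defects in DNA damage repair or cell cycle control were exposed to test compounds. Growth inhibition was scored against vehicle-treated controls.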

[15] = NCI Yeast Anticancer Drug Screen. Data for the mlh1 rad18 strain (AID 175); settings: S. cerevisiae mlh1 rad18 strain growth inhibition, stronger effect = higher value
Summary of the method: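 Growth inhibition of the yeast strain was measured after compound exposure and expressed relative to vehicle-treated controls. The strain carries defined defects in DNA damage repair.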

[16] = NCI Yeast Anticancer Drug Screen. Data for the rad18 strain (AID 177); settings: S. cerevisiae rad18 mutant growth inhibition, stronger effect = higher value
Summary of the method: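 Yeast carrying a defined DNA damage repair alteration were exposed to compounds. Growth inhibition was expressed relative to vehicle-treated controls.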

[17] = at 5.0 µM (retest, dose inferred, filed as 0.5)
[18] = at 50.0 µM (retest, dose inferred, filed as 5.0)

Measured: growth inhibition

Cc1cc(C)c(NC(=S)NC(=O)c2ccccc2)cc1C
inactive: [1]; at 1.2 µM -33% | [1]; at 3.7 µM -58% | [1]; at 11.0 µM -54% | [1]; at 33.0 µM -41% | [1]; at 100.0 µM -44% | [2]; at 1.2 µM -46% | [2]; at 3.7 µM -29% | [2]; at 11.0 µM -39% | [2]; at 33.0 µM -17% | [2]; at 100.0 µM -14% | [3]; at 1.2 µM -44% | [3]; at 3.7 µM -41% | [3]; at 11.0 µM -25% | [3]; at 33.0 µM -18% | [3]; at 100.0 µM -5% | [4]; at 1.2 µM -57% | [4]; at 3.7 µM -54% | [4]; at 11.0 µM -25% | [4]; at 33.0 µM 26% | [4]; at 100.0 µM 37% | [5]; at 1.2 µM -50% | [5]; at 3.7 µM -52% | [5]; [17] -13% | [5]; at 11.0 µM -52% | [5]; at 33.0 µM -39% | [5]; [18] -4% | [5]; at 50.0 µM 18.4% | [5]; at 100.0 µM -21% | [6]; at 1.2 µM -41% | [6]; at 3.7 µM -61% | [6]; [17] -16% | [6]; at 11.0 µM -49% | [6]; at 33.0 µM -46% | [6]; [18] 4% | [6]; at 50.0 µM -0.25% | [6]; at 100.0 µM -11% | [7]; at 1.2 µM -40% | [7]; at 3.7 µM -48% | [7]; at 11.0 µM -40% | [7]; at 33.0 µM -16% | [7]; at 100.0 µM -9% | [8]; [17] -7% | [8]; [18] 41% | [8]; at 50.0 µM 25.3% | [9]; at 1.2 µM -63% | [9]; at 3.7 µM -78% | [9]; at 11.0 µM -58% | [9]; at 33.0 µM -64% | [9]; at 100.0 µM -57% | [10]; [17] -4% | [10]; [18] 15% | [10]; at 50.0 µM 2.25% | [11]; at 1.2 µM -21% | [11]; at 3.7 µM -17% | [11]; [17] 8% | [11]; at 11.0 µM 38% | [11]; at 33.0 µM 65% | [11]; at 50.0 µM 49.6% | [11]; at 100.0 µM 62% | [12]; at 1.2 µM -43% | [12]; at 3.7 µM -49% | [12]; at 11.0 µM -43% | [12]; at 33.0 µM -4% | [12]; at 100.0 µM 22% | [13]; at 1.2 µM -34% | [13]; at 3.7 µM -20% | [13]; at 11.0 µM -7% | [13]; at 33.0 µM 34% | [13]; at 100.0 µM 32% | [14]; at 1.2 µM -62% | [14]; at 3.7 µM -54% | [14]; at 11.0 µM -45% | [14]; at 33.0 µM -3% | [14]; at 100.0 µM -1% | [15]; [17] -37% | [15]; [18] -12% | [15]; at 50.0 µM 8.65% | [16]; at 1.2 µM -75% | [16]; at 3.7 µM -62% | [16]; at 11.0 µM -73% | [16]; at 33.0 µM -41% | [16]; at 100.0 µM -46%
active: [11]; [18] 79%

CCC1(OC(=O)CN2CCN(CCO)CC2)C(=O)OCc2c1cc1n(c2=O)Cc2cc3ccccc3nc2-1 (stereo unspecified)
active: [1]; at 11.0 µM 70% | [1]; at 33.0 µM 89% | [1]; at 100.0 µM 93% | [3]; at 100.0 µM 82% | [5]; at 11.0 µM 74% | [5]; at 33.0 µM 88% | [5]; [18] 83% | [5]; at 100.0 µM 92% | [15]; at 50.0 µM 78.3%
inactive: [1]; at 1.2 µM 35% | [1]; at 3.7 µM 49% | [2]; at 1.2 µM 9% | [2]; at 3.7 µM 15% | [2]; at 11.0 µM 24% | [2]; at 33.0 µM 13% | [2]; at 100.0 µM 7% | [3]; at 1.2 µM 16% | [3]; at 3.7 µM 17% | [3]; at 11.0 µM 42% | [3]; at 33.0 µM 60% | [4]; at 1.2 µM -18% | [4]; at 3.7 µM -20% | [4]; at 11.0 µM -19% | [4]; at 33.0 µM -23% | [4]; at 100.0 µM -45% | [5]; at 1.2 µM 18% | [5]; at 3.7 µM 57% | [5]; [17] 4% | [5]; at 50.0 µM 17.9% | [6]; at 1.2 µM -23% | [6]; at 3.7 µM -19% | [6]; [17] 4% | [6]; at 11.0 µM -12% | [6]; at 33.0 µM -21% | [6]; [18] -2% | [6]; at 50.0 µM 20.1% | [6]; at 100.0 µM 29% | [7]; at 1.2 µM -13% | [7]; at 3.7 µM -4% | [7]; at 11.0 µM -25% | [7]; at 33.0 µM -14% | [7]; at 100.0 µM -20% | [8]; [17] -8% | [8]; [18] -10% | [8]; at 50.0 µM 3.05% | [9]; at 1.2 µM 3% | [9]; at 3.7 µM 5% | [9]; at 11.0 µM 2% | [9]; at 33.0 µM -23% | [9]; at 100.0 µM -3% | [10]; [17] 20% | [10]; [18] 17% | [10]; at 50.0 µM 8.9% | [11]; at 1.2 µM -4% | [11]; at 3.7 µM 1% | [11]; [17] 0% | [11]; at 11.0 µM -10% | [11]; at 33.0 µM -14% | [11]; [18] 3% | [11]; at 50.0 µM -21.4% | [11]; at 100.0 µM -30% | [12]; at 1.2 µM 11% | [12]; at 3.7 µM 9% | [12]; at 11.0 µM 14% | [12]; at 33.0 µM 5% | [12]; at 100.0 µM -4% | [14]; at 1.2 µM 30% | [14]; at 3.7 µM 21% | [14]; at 11.0 µM 26% | [14]; at 33.0 µM 21% | [14]; at 100.0 µM 24% | [15]; [17] -8% | [15]; [18] -1% | [16]; at 1.2 µM 9% | [16]; at 3.7 µM 19% | [16]; at 11.0 µM 6% | [16]; at 33.0 µM 6% | [16]; at 100.0 µM 1%

Source: PubChem BioAssay (NCI)
